FAS-TE inh – FAS thioesterase domain inhibitors, primary screen, biochemical, fluorescence intensity, uHTS; 360,000 tested, 0.67% active; AID 602261, 2012; recombinant FAS-TE, OMFH fluorogenic substrate, fluorescence endpoint; inhibition, % at 15 µM; Fatty acid synthase (Homo sapiens), P49327;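 active means compounds whose normalised, plate-corrected inhibition of enzyme fluorescence in the single-dose primary screen is 50% or more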;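 further: 0% = DMSO with enzyme and 100% = substrate without enzyme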
NR3A LBD binder – binders of NR3A ligand-binding domain, primary screen, biophysical, differential scanning fluorimetry, uHTS; NR3A LBD differential scanning fluorimetry, Tm shift; 0% = protein alone, 100% = glycine-bound protein; Tm shift relative to glycine control, % at 25 µM; 340,000 tested, 2.5% active; AID 1259313, 2017;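 active means melting temperature shift of at least 10% of the positive control shift, at one fixed dose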
ADAM10 inh – human ADAM10 inhibitors, primary screen, biochemical, QFRET, HTS; recombinant ADAM10, EDANS/DABCYL FRET peptide cleavage, 3 h; inhibition, % at 7 µM; 370,000 tested, 0.62% active;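 active means inhibition above a per-campaign cutoff equal to the mean of compounds falling between control-based bounds plus 3 SD, cut at about 20% in these data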;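 further: 0% = DMSO wells while the 100% control is not disclosed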
ADAM17 inh – ADAM17 inhibitors, primary screen, biochemical, QFRET; inhibition, % at 6.95 µM; Disintegrin and metalloproteinase domain-containing protein 17 (Homo sapiens), P78536; recombinant ADAM17, EDANS/DABCYL FRET peptide cleavage; 370,000 tested, 0.83% active; AID 720648, 2013;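 active means inhibition above the mean of compounds lying between control limits plus 3 SD, set per campaign, cut at about 8.5% in these data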;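 further: 0% = DMSO-only wells as the low control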
sPLA2-III inh – human group III sPLA2 inhibitors, primary screen, biochemical, QFRET, BODIPY PC-A2 liposome substrate; Group 3 secretory phospholipase A2 (Homo sapiens), Q9NZ20; QFRET BODIPY PC-A2 liposome hydrolysis, fluorescence; inhibition, % at 12.2 µM; 370,000 tested, 0.56% active; AID 743126, 2013;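 active means inhibition above mean plus 3 SD of compounds lying within the high and low control bounds, cut at about 19% in these data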;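 further: 0% = median of test compound wells and 100% = no enzyme DMSO wells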
Target sequence (Q9NZ20 whole entry, looked up): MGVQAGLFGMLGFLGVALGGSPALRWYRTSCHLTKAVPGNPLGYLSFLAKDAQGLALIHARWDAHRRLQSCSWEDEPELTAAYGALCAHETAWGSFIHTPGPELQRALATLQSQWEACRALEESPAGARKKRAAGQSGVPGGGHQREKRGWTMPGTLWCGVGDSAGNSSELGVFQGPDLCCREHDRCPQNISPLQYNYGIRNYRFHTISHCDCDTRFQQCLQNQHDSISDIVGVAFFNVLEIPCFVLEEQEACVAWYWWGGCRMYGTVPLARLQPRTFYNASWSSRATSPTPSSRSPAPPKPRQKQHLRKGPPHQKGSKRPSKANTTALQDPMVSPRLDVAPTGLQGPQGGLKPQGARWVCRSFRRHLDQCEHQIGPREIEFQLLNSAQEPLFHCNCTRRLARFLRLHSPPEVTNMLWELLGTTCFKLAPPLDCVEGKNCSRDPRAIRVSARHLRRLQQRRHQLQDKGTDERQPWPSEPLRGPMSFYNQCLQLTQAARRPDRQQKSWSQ
* = called active by the depositor; i = inactive; . = no result shown. Hits are enriched below; roughly 4.3% of the tested compounds scored in any of these assays.

SMILES	FAS-TE inh	NR3A LBD binder	ADAM10 inh	ADAM17 inh	sPLA2-III inh
O=C(Nc1ccccc1)Nc1nnc(-c2ccccc2)s1	2.2	6.8	3.1	-5.9	17.5
CCn1cc(C(=O)NC(C)C)c(=O)c2cc(F)c(N3CCN(C(=O)c4ccco4)CC3)cc21	-2.6	11.9*	-422.4	-124.7	1.2
CC1CCc2c(sc(NC(=O)COC(=O)c3ccc(NC(=O)CC#N)cc3)c2C#N)C1 (configuration not stated)	8.8	26.2*	-2.5	-4.6	-49.9
O=C(Nc1ccc(NC(=S)NC(=O)c2ccccc2Cl)cc1)c1cccc(Cl)c1	-1.6	18.3*	-133.6	-1.2	1.9
Cc1cccc(NS(=O)(=O)c2ccc(C(=O)N3CCN(c4ccccc4O)CC3)cc2)c1C	2.9	-2.4	9.9	6.0	-35.0
O=C(Cc1ccc(Cl)cc1)NNC(=S)NC(=O)c1cccs1	-6.5	-0.9	4.7	-1.6	15.2
COC(=O)[C@@]12CCCCC=C1N(CCc1ccc(Cl)cc1)C(=O)[C@H]2CC(=O)NCc1cccc(C(F)(F)F)c1	.	.	8.8	4.3	-10.9
O=C(CN(C(=O)c1ccc(Cl)cc1Cl)N1C(=O)C2C3C=CC(C3)C2C1=O)c1ccc(F)cc1 (configuration not stated)	17.1	-3.4	3.7	1.3	-3.5
Fc1ccc(CCNC(=S)Nc2ccc(F)c(Cl)c2)cc1	26.1	34.9*	8.7	1.9	-4.2
COc1cccc(CNC2CCC23CCC(C)CC3)c1 (configuration not stated)	.	.	-8.4	-7.1	10.5
COc1cc2c(cc1NC(=O)c1ccc3c(c1)OCO3)oc1ccccc12	31.0	26.2*	-0.6	-2.1	4.1
O=C(CCN1C(=O)/C(=C/c2ccccc2)SC1=S)NCCc1ccc(O)cc1	9.1	17.0*	.	.	.
COc1cc(NC(=O)Cn2nc(C(F)(F)F)c(Br)c2C)cc([N+](=O)[O-])c1	47.9	21.1*	2.0	-2.0	4.7
Cc1ccc(N=C2SC(C(=O)Nc3ccc(OC(F)(F)F)cc3)C(N)=C2C(=O)Nc2c(C)cc(C)cc2C)cc1 (configuration not stated)	24.9	35.5*	27.1*	13.9*	-28.6
O=C(NNC(=S)Nc1ccccc1Cl)c1ccccc1	-3.2	-0.3	7.6	-3.6	4.3
O=[N+]([O-])c1ccc2nc(-c3ccc(OC(F)F)cc3)cn2c1	5.6	-0.8	0.1	-0.6	-1.2
CCCC(C(=O)NCc1ccc(OC)cc1)N(Cc1ccco1)C(=O)c1snc(C(N)=O)c1N (configuration not stated)	5.3	14.2*	-109.5	-45.0	-9.7
O=C(NC1CCCCN(Cc2ccc(Cl)cc2)C1=O)c1cccc([N+](=O)[O-])c1 (configuration not stated)	.	.	-0.5	-3.1	2.0
C=CCN1C(=O)[C@H](CC(=O)NCC23CC4CC(CC(C4)C2)C3)[C@@]2(C(=O)OC)CCCCC=C12	.	.	-0.6	-0.8	-2.9
CCOC(=O)c1[nH]c2ccc(OC)cc2c1NC(=S)N1CCN(c2cccc(C)c2C)CC1	25.7	11.9*	-30.0	-6.1	4.9
COC(=O)[C@@H]1N=C(c2ccc(OC)cc2)O[C@]12C(=O)N(Cc1cn(-c3ccccc3)nn1)c1cccc(Cl)c12	.	.	4.9	0.7	-13.8
COc1ccc(/C=C/C(=O)Nc2ccc(C(N)=O)cc2)cc1OC	-3.1	14.8*	-137.5	-33.4	-3.4
O=C(O)Cc1sc(N/N=C\c2ccccc2)nc1-c1ccccc1	-13.6	1.7	4.1	-0.4	23.1*
O=C(/C=C/c1ccccc1Cl)c1ccccc(=O)c1O	-1.8	-5.0	-8.8	-0.7	9.3
Cc1nn(C)cc1C(=O)Nc1cc(Oc2ccc(Cl)cc2)cc([N+](=O)[O-])c1	3.8	17.3*	.	.	.
SMILES	FAS-TE inh	NR3A LBD binder	ADAM10 inh	ADAM17 inh	sPLA2-III inh
O=C(NC(=S)Nc1ccccc1Br)C1CCCCC1	19.8	12.6*	12.5	3.6	7.8
CCOC(=O)C(CNc1ccc(OCc2ccccc2)cc1)NC(=O)c1ccccc1 (configuration not stated)	.	.	3.1	2.5	-1.8
C[C@@H]1ON(C)[C@H]2C[C@H]3c4[nH]c5c(-c6ccc7c(c6)OCO7)cccc5c4CCN3C[C@@H]12	.	.	-13.3	-2.4	-15.5
COc1ccc(N2CCN(CCCNC(=O)Cn3c(=O)c4cccn4c4c(C)ccnc43)CC2)cc1	.	.	9.1	-2.4	2.3
CCN=C1S/C(=C/c2cc(C)n(-c3ccc(Cl)cc3F)c2C)C(=O)N1CC	.	.	-11.1	-9.0	1.5
CCSc1nnc(NC(=O)CSc2nc(CC)nc3c2c(=O)n(C)c(=O)n3C)s1	-8.3	14.1*	-14.8	-0.9	3.1
CCC(C)[C@@H](NC(=O)OC(C)(C)C)c1nnc(S(=O)(=O)Cc2cccc(C)c2)o1 (some centres not stated)	60.0*	12.2*	3.7	-0.5	-24.4
COc1ccc(/C=N/NC(=O)c2ccncc2)c(OC)c1	-8.4	19.9*	-7.6	-3.8	4.8
CC(C)c1ccc(Nc2nnc(SCC(=O)Nc3ncc(S(=O)(=O)c4ccc([N+](=O)[O-])cc4)s3)s2)cc1	-18.1	12.7*	9.2	1.0	-7.6
Cc1ccccc1NCC(=O)N/N=C\C=C\c1cccc([N+](=O)[O-])c1	20.5	14.8*	8.7	-0.2	1.6
Cc1ccc(-c2c[n+](Cc3cccc(Cl)c3)c3n2CCC3)cc1	-6.3	2.0	6.6	-1.3	-2.4
Nc1cc2c(cc1Br)-c1ccccc1C2=NO	-4.3	30.8*	11.0	-1.1	-18.1
Cc1ncc(N=Nc2ccccc2Cl)c(-c2ccccc2)n1	8.2	16.8*	2.8	-1.9	12.7
COc1ccc(CNC(=O)OC2CC3CC2[C@H]2CCCCN2C3)cc1 (some centres not stated)	.	.	-1.9	-1.5	0.8
CC(=O)Nc1ccc(Oc2cc(NC(C)=O)cc([N+](=O)[O-])c2)cc1	6.6	-3.3	-0.6	1.2	-4.3
CCS(=O)(=O)C1=NN2C(=N)/C(=C\c3ccc(OCCOc4cccc(OC)c4)c(OC)c3)C(=O)N=C2S1	5.3	14.7*	2.0	1.8	-9.3
COc1ccc(CCNC(=O)Nc2ccc3c(c2)[C@@]2(CC(=O)N(CC(C)C)C2c2ccccc2)C(=O)N3C)cc1OC (some centres not stated)	.	.	-1.2	-4.9	-9.2
O=C(CCn1nc(-c2ccc(Cl)cc2)ccc1=O)N1CCN(c2ccccc2)CC1	51.3*	1.1	0.8	3.5	-6.5
COC(=O)C1=C(C)N(Cc2ccccc2C(F)(F)F)C(=NCc2ccccc2C(F)(F)F)NC1c1ccc(F)cc1 (configuration not stated)	.	.	0.8	-0.8	-4.8
COc1cc(/C=C/c2ccc3cccc([N+](=O)[O-])c3n2)ccc1OCC#N	53.3*	9.5	11.0	6.6	-12.4
Cc1ccc(-c2cc(-c3nnc4sc(COc5ccccc5)nn34)[nH]n2)cc1	.	.	-7.5	-3.7	2.6
CC1(C)CC[C@]2(C(=O)O)CC[C@]3(CO)C(=CCC4[C@@]5(C)C[C@H](O)[C@H](O)[C@@](C)(C(=O)O)C5CC[C@]43C)[C@@H]2C1 (some centres not stated)	-5.0	14.3*	0.9	-1.5	5.4
